# Screens from PubChem.
# A selection: hits, their analogues and other compounds. The true share with any hit is near 2.2%.
# APP 5UTR inh = inhibitors of APP translation via 5'UTR reporter, primary screen, APP 5'UTR luciferase, SH-SY5Y cells; SH-SY5Y APP 5'UTR-luciferase reporter, luminescence; inhibition, % at 2 µM; AID 1285, 2008; actives 0.82% (n = 190,000);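 active means inhibition above a set limit, derived from the sample mean plus 3 SD, cut at about 45% in these data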
# Ba/F3 V617F tox = reduced viability of JAK2V617F-dependent Ba/F3 cells, primary screen, JAK2V617F inhibitor project, cell-based, Ba/F3 EpoR-JAK2V617F, luminescence | ATP luminescence | inhibition, % at 5.6 µM | actives 1.1% (n = 220,000) | AID 1446, 2008;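 active means inhibition above the campaign mean plus 3 SD over all tested compounds, cut at about 24% in these data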;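 further: cytokine-independent growth of Ba/F3 cells driven by EpoR plus mutant JAK2; 0% = DMSO-treated cells and 100% = JAK inhibitor I control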
# KLF5 inh = KLF5 expression inhibitors, primary screen, DLD-1 cells, luminescence; DLD-1 KLF5 promoter-luciferase reporter; inhibition, % at 5 µM; actives 0.23% (n = 290,000);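 active means inhibition above a per-plate limit of that plate's mean compound inhibition plus 3 SD, cut at about 60% in these data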;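 further: 0% = DMSO wells and 100% = LY294002 at 200 µM; higher means less KLF5 promoter-driven luciferase light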
# IEC-6 cytotox = cytotoxicity in IEC-6 intestinal epithelial cells, primary screen, cytotoxicity control for KLF5 inhibitor project, cell-based, luminescence | AID 1825, 2009 | inhibition, % at 5 µM | IEC-6 cytotoxicity, luminescence viability | actives 0.78% (n = 290,000); in the data active means inhibition above about 22%;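 further: 0% = plate median of test compound wells and 100% = cytotoxic reference compound wells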
# BaF3 parental = parental Ba/F3 cell viability inhibition, counter-screen for JAK2V617F inhibitor project, murine pro-B, CellTiter-Glo luminescence; CellTiter-Glo ATP luminescence; inhibition, % at 5.6 µM; actives 1.1% (n = 220,000); AID 1486, 2009;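 active means inhibition above a per-campaign cutoff, the mean inhibition of all tested compounds plus 3 SD, cut at about 27% in these data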;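 further: 0% = DMSO wells and 100% = JAK Inhibitor I control wells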
# aSyn UTR inh = MLPCN primary screen, SNCA 5' untranslated region | alpha-synuclein 5'UTR reporter, inhibitor activity | inhibition, % (tested at 7.5 µM) | actives 0.82% (n = 300,000) | AID 1813, 2009; in the data active means inhibition above about 60%;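 further: H4 neuroglioblastoma cells stably carrying SNCA 5'UTR luciferase fusion; 0% = DMSO wells and 100% = positive control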
# Numbers without * were called inactive; . = no result shown.
SMILES,APP 5UTR inh,Ba/F3 V617F tox,KLF5 inh,IEC-6 cytotox,BaF3 parental,aSyn UTR inh
CC(C)(C)c1cc(CCC(=O)NCc2ccncc2)cc(C(C)(C)C)c1O,.,.,-12,6,.,-28
Cc1ccc(-c2[nH]ncc2C(=O)c2cccc(F)c2)c(O)c1,.,.,-8,-5,.,-12
Cc1onc(-c2ccccc2)c1C(=O)NCc1ccc(Cl)cc1,.,.,-14,-3,.,5
COc1ccc(/C=C2\SC(=S)N(CCC(=O)NCCCn3ccnc3)C2=O)cc1,.,.,22,-5,.,54
Cc1nn(C(=O)CCCn2cc([N+](=O)[O-])cn2)c(C)c1Cl,0,0,-19,-6,6,3
COc1ccccc1NCCC(=O)O,.,0,-42,-12,-3,4
O=C1c2ccc3c4c(ccc(c24)C(=O)N1c1cccc(O)c1)C(=O)N(c1cccc(O)c1)C3=O,.,13,0,14,18,68*
CSCC(=O)NC1CCCc2c1cnn2-c1cc(F)cc(F)c1 (stereo not given),.,.,-12,1,.,-8
Cc1cccc2cc3c(N)c(C(=O)N4CCOCC4)sc3nc12,85*,59*,-11,2,59*,6
COc1ccc(S(=O)(=O)N(CC(=O)N2CCN(C)CC2)c2ccc(C)cc2)cc1Br,.,.,-23,-1,.,-22
O=C(c1nn2c(C(F)(F)F)cc(-c3ccco3)nc2c1Br)N1CCCc2ccccc21,1,-1,-3,-1,0,93*
Cc1ccc(C23CC4CC(CC(C(=O)N5CCN(C)CC5)(C4)C2)C3)cc1,.,0,-24,-7,-2,-1
CNC(=O)N(C1=NCCCCC1)c1ccc(Br)cc1,45*,-2,-6,-10,4,21
Cc1cc(C)c2oc(=O)cc(CN3CCC(C)CC3)c2c1,.,.,-2,3,.,0
Oc1ccc(-c2n[nH]c(C(F)(F)F)c2-c2ccccc2)c(O)c1,-5,56*,3,3,78*,-16
COc1ccc(C2C3=C(CCCC3=O)Nc3nc(-c4cc(OC)c(OC)c(OC)c4)nn32)cc1OC (stereo not given),-3,0,-25,1,93*,-6
CN1CCN(c2ccc([N+](=O)[O-])cc2C(=O)c2ccc(Br)cc2)CC1,69*,-2,-4,6,2,67*
Cc1noc(C)c1S(=O)(=O)N1CCC(C(=O)NCCCN2CC(C)CC(C)C2)CC1 (stereo not given),6,2,-14,1,5,20
COc1ccc(-n2cc(-c3ccc(Br)cc3)[nH]c2=S)cc1,-15,-3,-25,-6,5,-138
O=C(OCC(F)(F)F)c1cccc(COc2ccc3ccccc3c2)c1,44,2,-4,-1,2,107*
COCCOC(=O)c1[nH]c2c(c1C)C(=O)CC(c1ccc(N(C)C)cc1)C2 (stereo not given),-27,-4,-61,0,2,-45
Cc1cc2nc3n(c2cc1C)CC1CC(C(=O)NCc2cccc(C(F)(F)F)c2)N(C)C31 (stereo not given),.,.,.,.,.,-7
CCCN1CCN(C(=O)Cn2cnc3ccc(S(=O)(=O)N4CCC(C)CC4)cc3c2=O)CC1,-22,4,18,10,1,-12
Cc1ccc(-c2nc(-c3ccccc3)no2)c(Cl)c1,-166,-2,-149,-2,3,95*
COc1cc(/C=N/NC(=O)c2nc(-c3ccccc3)n(-c3ccccc3)n2)ccc1O,12,-1,-17,2,3,39
SMILES,APP 5UTR inh,Ba/F3 V617F tox,KLF5 inh,IEC-6 cytotox,BaF3 parental,aSyn UTR inh
Cc1ccc(NS(=O)(=O)c2ccc(OCC(=O)Nc3cccc([N+](=O)[O-])c3)c(C)c2)cc1,-8,-1,-25,3,4,12
CCc1ccc2nc(NC(=O)Cn3cnc4ccccc4c3=O)sc2c1,-15,33*,-24,2,39*,-59
Cc1ccsc1C(C(=O)NCc1ccccc1)N(C(=O)c1csnn1)c1ccccc1 (stereo not given),.,.,10,6,.,33
c1ccc2[nH]c(-c3ccc4c(c3)OCO4)nc2c1,.,.,.,.,.,79*
CC(=O)Nc1nnc(CCS(=O)(=O)c2ccc(C)c(C)c2)s1,-12,1,-8,4,0,-39
Cc1ccc(-c2c[n+]3c(n2-c2ccccc2)SCC3)cc1,.,79*,0,11,64*,1
CCOC(=O)/C=c1\s/c(=C\c2c(OC)ccc3ccccc23)c(=O)n1CC(=O)NCC1CCCO1 (stereo not given),0,-1,-6,0,6,71*
C#CC[N+]1(CC#Cc2ccccc2)CCCCC1,14,46*,-26,-8,59*,8
CCn1c(C)c(P(c2ccccc2)c2ccccc2)[n+]2ccccc12,7,69*,-5,-1,70*,17
CCC(C)NC(=O)C1CCCN1S(=O)(=O)c1ccc(Cl)cc1 (stereo not given),-6,-2,18,4,1,-11
Cc1cc(=O)n(-c2ccc(C(=O)O)cc2)[nH]1,8,2,-8,-8,6,4
COc1ccc(-c2cc3nc(C)cc(-c4ccc(OC)cc4)n3n2)cc1,.,.,-3,2,.,-2
CCCNc1nc2c(c(=O)n(C)c(=O)n2C)n1Cc1ccc(F)cc1,-6,22,-11,6,36*,20
C/C(=N\NC(=O)c1nnn(-c2nonc2N)c1CN(C)c1ccccc1)c1ccccn1,.,.,62*,38*,.,88*
CCCc1nc2oc3c(NCCCN(C)C)ncnc3c2c2c1CCCC2,.,68*,-31,-6,69*,108*
O=S(=O)(c1cccc(C(F)(F)F)c1)N1CCCC1c1cccnc1 (stereo not given),.,-1,20,16,32*,21
COc1ccc(OCc2n(CC(=O)OC3CC(C)CCC3C(C)C)c3ccccc3[n+]2C)cc1 (stereo not given),.,99*,-6,12,100*,30
CN(C(=O)c1cnccn1)c1c(N)n(Cc2ccccc2)c(=O)[nH]c1=O,.,.,.,.,.,12
O=C(N/N=C/c1c[nH]c2ccccc12)C1COc2ccccc2O1 (stereo not given),26,2,4,-4,2,76*
COc1cc(OC)cc(C(=O)Nc2ccccc2-c2nnn(CC(=O)Nc3cc(C)on3)n2)c1,.,.,-1,-3,.,-19
COc1ccc(/C=N\NC(=O)COc2ccccc2)c(C(=O)O)c1OC,10,4,-18,4,3,-4
Cc1ccc(C(=O)NCC#N)cc1,-2,-1,-21,-10,8,1
COc1cc(C(=O)Nc2ccc3c(c2)CCN3C(C)=O)cc(OC)c1OC,81*,78*,28,40*,79*,97*
COc1ccc(C(=O)Nc2cccc(C(=O)N/N=C/c3ccc(OC)cc3OC)c2)cc1,.,.,-29,10,.,83*
O=C1SCC(c2ccccc2)=NN1Cc1ccccc1,14,5,-71,3,32*,6
COC(=O)C(C)NS(=O)(=O)c1ccc(NC(C)=O)cc1 (stereo not given),-21,5,1,26*,5,10
